From paper PMC5540273 (PLoS ONE, 2017)

How the values were obtained:
Settings in all cases: concentration: 1 μM, replicates: in singlicate; n = 1
[1] = system: BRSK2
[2] = system: BTK
[3] = system: BUB1
[4] = system: CAMK1B
[5] = system: CAMK1D
[6] = system: CAMK1G
[7] = system: CAMK1
[8] = system: CAMK2A
[9] = system: CAMK2B
[10] = system: CAMK2D
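Also: KINOMEscan kinase panel screen.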

Structure (SMILES)	%Inh [1] [%]	%Inh [2] [%]	%Inh [3] [%]	%Inh [4] [%]	%Inh [5] [%]	%Inh [6] [%]	%Inh [7] [%]	%Inh [8] [%]	%Inh [9] [%]	%Inh [10] [%]
Nc1ncnc2c1ncn2-c1cccc(F)c1 [SKF-97560]	5	22	39	0	0	0	0	0	3	0
COc1cc(Nc2nccc(N3CCC(NC(=O)C4COc5ccccc5O4)C3)n2)cc(OC)c1OC (stereo not shown) [GSK1379761]	0	53	53	25	8	8	21	8	0	9
CCc1ccc(-c2ccc3c(c2)-c2nn(C)cc2S(=O)(=O)N3C)cc1	11	13	0	0	5	16	2	9	19	25
Cc1ccccc1COc1cc(-n2cnc3cc(Cl)ccc32)sc1C(N)=O [GW813349]	2	18	0	0	5	0	0	0	0	0
CC(C)(C)c1ccc(C(=O)Nc2cn3cc(-c4ccccc4)ccc3n2)cc1	0	0	0	6	0	0	0	0	0	0
Cc1c(Cn2c(C)nn3c(=O)cc(N4CCO[C@H](C)C4)nc23)cccc1C(F)(F)F [GSK2373690]	0	0	0	0	7	0	7	0	0	0
COc1cc2ncn(-c3cc(OCc4ccc(S(C)(=O)=O)cc4)c(C(N)=O)s3)c2cc1OC [GW869979]	0	0	28	0	0	0	0	3	6	0
CN(C)c1cc(-c2ccc3c(N)n[nH]c3c2)nc(N)n1 [GSK2219329]	0	0	24	0	9	0	4	0	0	0
COC(=O)c1c(-c2ccccc2)c2cc(Br)ccc2c(=O)n1Cc1ccc(S(C)(=O)=O)cc1	0	47	15	0	26	21	42	21	6	18
Cc1nnc(-c2ccc3ncn(-c4ccc(S(C)=O)cc4)c3c2)o1 (stereo not shown)	0	0	0	13	0	2	11	0	0	4
Cc1ccc(Oc2ccc(Nc3ncnc4cc[nH]c34)cc2C)cn1	19	19	0	0	34	0	16	0	0	0
COC(=O)c1c(-c2ccccc2)c2cc(Br)ccc2c(=O)n1Cc1ccc(NC(=O)CCC(=O)O)cc1	0	38	20	38	12	9	12	0	0	3
O=C(Nc1n[nH]c2cc(-c3ccccc3F)ccc12)C1CC1 [SB-733371]	0	0	0	0	0	0	0	2	0	0
CCCNC(=O)Nc1ccc(Oc2ncnc3ccn(C)c23)cc1	8	0	0	0	0	19	13	0	1	11
Nc1nc(-c2ccccc2F)c(-c2ccnc3ccccc23)s1 [GW560459]	4	0	61	0	0	0	6	0	0	0
CN1C(=O)C(Nc2ccccc2)=C(c2ccccc2)C1=O [SB-300079]	0	0	32	0	0	0	0	0	0	0

Structure (SMILES)	%Inh [1] [%]	%Inh [2] [%]	%Inh [3] [%]	%Inh [4] [%]	%Inh [5] [%]	%Inh [6] [%]	%Inh [7] [%]	%Inh [8] [%]	%Inh [9] [%]	%Inh [10] [%]
CCS(=O)(=O)c1ccc(OC)c(Nc2ncc(-c3ccc(F)cc3)o2)c1.Cl [GW591947]	0	0	8	0	3	4	0	0	0	12
Cl.c1ccc(Cn2cnc3cc(Nc4ncnc5ccccc45)ccc32)cc1 [GW272142]	0	0	38	31	0	0	0	0	0	15
Cc1nnc(-c2ccc(C)c(-c3ccc(C(=O)O)cc3)c2)o1 [GW608005]	8	0	17	8	4	0	2	0	0	0
COc1cc2ncn(-c3cc(OCc4ccncc4)c(C(N)=O)s3)c2cc1OC [GSK336313]	0	0	4	24	25	47	24	0	0	37
COc1cc(Nc2nccc(N3CCC(NC(=O)C(C)c4ccc(Cl)cc4)C3)n2)cc(OC)c1OC (stereo not shown) [GSK1379757]	0	0	48	0	9	0	22	0	0	0
COc1ccc(-c2coc3ccc(-c4nnc(SCc5cccc(C#N)c5)o4)cc23)cc1	10	0	0	6	23	8	26	0	0	7
O=c1cc(N2CCOCC2)nc2n(Cc3ccc(F)c(Cl)c3)ccn12 [GSK2297099]	0	0	0	32	9	11	17	0	0	23
COc1ccc(-c2cc3c(C)nc(N)nc3n([C@H]3CC[C@H](OCCO)CC3)c2=O)cn1	0	0	0	7	0	0	0	0	0	0
CCS(=O)c1ccc(-c2coc3ccc(-c4nnc(C)o4)cc23)cc1 (stereo not shown)	11	18	0	5	23	2	20	0	3	0
COc1cccc(C2=C(N(C)c3ccccc3)C(=O)NC2=O)c1 [SB-334865]	0	0	53	8	12	0	4	0	0	17
OCCCNc1nccc(-c2c(-c3cccc(C(F)(F)F)c3)nn3cc(C(F)(F)F)ccc23)n1 [GW630813]	0	0	42	0	14	1	11	0	0	22
CCC(=O)c1c(-c2ccccc2)c2cc(Cl)ccc2c(=O)n1Cc1cc(S(C)(=O)=O)n(CCC(C)(C)O)n1	0	23	14	0	0	33	7	15	0	24
O=C(Nc1n[nH]c2nc(-c3ccccc3)c(Br)cc12)C1CC1 [SB-708998]	32	0	11	26	4	0	4	0	0	4
O=C(Nc1ccc2c(c1)OCO2)NC1CCN(c2ccnc(NCc3ccc(F)cc3)n2)CC1 [GSK1379859]	0	0	7	0	16	0	16	0	0	7
CCC(=O)c1c(-c2ccccc2)c2cc(Cl)ccc2c(=O)n1Cc1cc(C(=O)NC2CC2)n(C)n1	0	15	6	0	12	0	20	0	0	0
